Source: PubChem
Only a selection was taken, and hits are over-represented in it overall.
PostGolgi ctrl = growth of the yeast control strain, post-Golgi counter-screen; efflux-deficient yeast background strain, growth absorbance A615, 16 h; inhibition, % at 10 µM; hit rate 5% among 98,000; AID 738
GALR2 blocker = GALR2 (human) receptor antagonism; inhibition, % at 4 µM; GALR2-expressing cells, antagonist mode; hit rate 0.39% among 140,000; in the data active = inhibition above about 27%;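 also: cells stimulated with galanin 1-16 at roughly its EC80; 0% = agonist challenge control and 100% = basal control without agonist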
Target sequence (O43603 whole entry, looked up): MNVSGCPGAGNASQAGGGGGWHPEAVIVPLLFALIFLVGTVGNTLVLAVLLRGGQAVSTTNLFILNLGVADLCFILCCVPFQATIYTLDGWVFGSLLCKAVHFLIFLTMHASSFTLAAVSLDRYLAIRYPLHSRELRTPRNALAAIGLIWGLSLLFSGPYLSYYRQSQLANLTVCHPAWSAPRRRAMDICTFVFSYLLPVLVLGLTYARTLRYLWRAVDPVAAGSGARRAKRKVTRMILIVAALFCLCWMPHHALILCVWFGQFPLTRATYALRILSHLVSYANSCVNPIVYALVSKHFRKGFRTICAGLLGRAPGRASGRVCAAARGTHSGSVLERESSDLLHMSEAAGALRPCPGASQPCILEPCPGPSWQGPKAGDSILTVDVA
PostGolgi yeast = growth inhibition of a yeast mutant, post-Golgi transport screen; post-Golgi transport phenotypic cell assay; inhibition, % at 10 µM; hit rate 0.9% among 98,000; AID 739;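 also: yeast cells grown in 1536-well plates; yeast grown about 18 h at 30C before absorbance read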
GALR2 ag = agonists of human galanin receptor 2 (GALR2). O43603. GALR2-expressing cells, agonist activation read-out. activation, % (concentration not given with the values). hit rate 0.48% among 140,000. AID 803; in the data active = activation above about 5%, passing the limit was not always enough;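 also: 0% = vehicle buffer wells and 100% = reference agonist at full effect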
S1P2 agonist = S1P2 (human) receptor agonism; O95136; S1P2-expressing cell line, agonist reporter read-out; activation, % at 4.5 µM; hit rate 0.46% among 97,000; AID 729; in the data active = activation above about 16%;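 also: 0% = vehicle low control and 100% = maximal reference agonist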
S1P2 blocker = S1P2 (human) receptor antagonism; cell-based S1P2 antagonist assay, inhibition at 5 uM; inhibition, % at 5 µM; hit rate 0.21% among 97,000; AID 736; in the data active = inhibition above about 45%;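 also: CRE beta-lactamase reporter cells expressing human S1P2 stimulated with S1P; 0% = agonist at EC80 alone and 100% = agonist plus reference antagonist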
* marks the source's active call; other numbers are inactive results; · = no result shown; ! = a repeat was not active. Rule as the data show it, unless noted: active = inhibition above about 30%; inactive = the rest.

SMILES | PostGolgi ctrl | GALR2 blocker | PostGolgi yeast | GALR2 ag | S1P2 agonist | S1P2 blocker
COC(=O)c1c(NC(=O)C2CC2)sc2c1CCCC2 | 35* | 11 | -7 | -4 | -5 | -24
COCCN(C(=O)CN1CCN(S(=O)(=O)c2ccc(F)cc2)CC1)c1c(N)n(Cc2ccccc2)c(=O)[nH]c1=O | · | 15 | · | -1 | · | ·
Cc1nn(-c2cc(N3CCCC3)ccc2[N+](=O)[O-])c(=O)c2ccccc12 | -2 | 15 | -5 | -2 | -1 | -2
Clc1ccccc1OCc1nnc(-c2ccccc2Br)o1 | 14 | 2 | 8 | -3 | -4 | 0
CC1CN(C2CCN(S(=O)(=O)c3ccccc3)CC2)CC(C)O1 (configuration not stated) | · | -6 | · | -1 | 1 | -18
Clc1ccc(OCCCNCc2ccccc2)c(Br)c1 | 31* | -4 | -37 | -1 | -7 | 6
CCc1ccc(OCC(=O)N(C)CCC#N)c(Br)c1 | 39* | -19 | -14 | -2 | -2 | -3
CCOC(=O)Cc1nnc2c(Nc3ccccc3F)nc3nonc3n12 | 34* | -10 | -1 | 0 | -1 | -9
CC(C)CC(=O)N1CCN(S(=O)(=O)c2ccc(F)cc2)CC1 | 39* | 4 | -6 | 0 | -3 | 7
CCOc1ccc(NC(=O)CN2CCN(CC(=O)Nc3cccc(F)c3)CC2)cc1 | 1 | 3 | -9 | -1 | · | ·
O=C(c1ccco1)N1CCN(C(=O)N2c3ccccc3Sc3ccccc32)CC1 | 44* | 15 | -3 | 1 | 2 | -8
O=C1N2c3ccccc3CCc3cccc(c32)C1(O)C(F)(F)F (configuration not stated) | 50* | -5 | 1 | -2 | -10 | 3
CC1CCN(c2cc(N)c(Cl)cc2[N+](=O)[O-])CC1 | 38* | -12 | -6 | -2 | -2 | 2
CCCn1c(SCc2ccc(Cl)cc2)nc2c1c(=O)[nH]c(=O)n2C | 60* | 12 | 19 | -4 | -3 | -14
FC(F)(F)c1cccc(Oc2nc(-c3ccccc3)nnc2C(F)(F)F)c1 | 20 | 0 | 4 | -1 | -1 | -1
O=[N+]([O-])c1ccc(CCNc2cccc3ccccc23)c([N+](=O)[O-])c1 | · | -6 | · | 0 | · | ·
Cc1cc2nc3c(nc2cc1C)C1(C(=O)O)CCC3(C)C1(C)C (configuration not stated) | 32* | -2 | -7 | -1 | -3 | 19
Cc1occc1C(=O)Nc1sc2c(c1C(N)=O)CCCCC2 | 31* | 20 | 0 | -1 | -6 | -5
Cc1ccc(-c2csc3nnc(SCC(=O)Nc4nsc(-c5ccccc5)n4)n23)cc1 | 41* | -27 | 10 | -1 | -2 | -18
COc1ccc(-c2noc(C)c2-c2ccc3ccccc3n2)c(O)c1 | 49* | -1 | 1 | -3 | -6 | -2
Cc1nnc(SCC(=O)NC(C)(C)C)n1C1CCCCC1 | · | 0 | · | -1 | · | ·
Cc1cc(=O)oc2cc3c(cc12)OCCN3 | 1 | -5 | 0 | 10* | 46* | -39
Cc1ccc2nc(CSc3nnc(Cc4cccs4)n3C3CCCCC3)cc(=O)n2c1 | 39* | -1 | -2 | -2 | 2 | -16
COc1ccc(-c2nnc(-c3cccs3)o2)cc1OC | 1 | -12 | -2 | 2 | -3 | -6
O=C1CN(C(=O)c2ccc(Br)o2)C(c2ccc(F)cc2)c2cc(Cl)ccc2N1 (configuration not stated) | 31* | 2 | 0 | 1 | -4 | 1
SMILES | PostGolgi ctrl | GALR2 blocker | PostGolgi yeast | GALR2 ag | S1P2 agonist | S1P2 blocker
N#C/C(=C/c1ccc(Br)s1)C(=O)NCCc1c[nH]c2ccccc12 | · | 26 | · | -2 | · | ·
CCOC(=O)c1nnc(-c2ccccc2)nc1NC | 0 | 1 | 19 | -2 | -3 | -9
c1ccc2c(c1)ncn2CCC1CCCCC1 | 80* | 8 | -1 | -2 | 1 | 2
CN(CC(=O)N1CCN(c2ccccc2)CC1)S(=O)(=O)c1cnc[nH]1 | 36* | 2 | 3 | -1 | -2 | 23
Cc1ccc(OCCOc2ccc(Br)cc2)c([N+](=O)[O-])n1 | · | -5 | · | -1 | · | ·
CCOC(=O)N1CCN(S(=O)(=O)c2ccc(C)c(C)c2C)CC1 | 13 | 0 | -1 | 1 | -1 | 13
O=C(Nc1ccon1)c1csc2ccccc12 | 9 | 6 | -4 | -1 | 1 | -1
COc1cc(OC)cc(C(=O)N/N=C/c2ccc(OC)c(COc3ccc4ccccc4c3)c2)c1 | 1 | 0 | 1 | -3 | -3 | -10
O=C1C(Cl)=C(NCC2CCCO2)C(=O)N1C1CCCCC1 (configuration not stated) | 41* | 5 | 13 | 0 | -7 | 11
Cc1cc(NC(=O)CSc2ncn(-c3ccccc3)n2)no1 | 33* | -9 | 8 | -2 | -2 | -24
O=C(O)CCSc1ccc2ccccc2n1 | 44*! | 7 | 1 | -3 | -2 | 9
O=C(c1noc2c1CCc1ccccc1-2)N1CCc2ccccc2C1 | 33* | 8 | 1 | -2 | · | ·
O=C(/C=C/c1cccs1)Nc1nc(-c2ccccc2)cs1 | 33* | -12 | -3 | -3 | -4 | 10
Cc1ccc(Nc2cc(C)nn2-c2nc(C)cc(C)n2)cc1 | 39* | -8 | -4 | 0 | -7 | -30
CCOc1ccc2nc(N3CCC(C(=O)N4CCN(c5ccccn5)CC4)CC3)sc2c1 | 43* | -3 | 6 | 0 | · | ·
Fc1ccc(-n2cnnn2)c(F)c1 | 3 | -4 | 6 | 0 | -6 | 12
Cc1cc(C)c(C#N)c(N2CCN(CCOc3ccc(Cl)cc3)CC2)n1 | 32* | -14 | 2 | -1 | -3 | 13
O=C(CCS(=O)(=O)c1cccc2nsnc12)NCc1ccccc1 | -7 | -1 | -2 | 1 | -5 | 17
CCn1cc(SCC(=O)NCc2ccc3c(c2)OCO3)c2ccccc21 | 36* | 18 | -5 | -3 | · | ·
CCCCCc1c(C)c(C#N)c2nc3ccccc3n2c1-n1ccnc1C | 15 | -10 | -4 | -1 | 1 | 6
CCC(=O)NC(=S)Nc1cccc(Cl)c1N1CCCCC1 | 45* | -12 | 2 | 0 | 6 | -4
CCCn1c(-c2ccc(OC)cc2)nc2ccccc21 | 17 | 3 | 8 | 0 | -9 | 2
CSc1sc(C(=O)O)c(C)c1C(C)=O | 21 | -14 | 2 | -3 | -2 | -8
CCOC(=O)N1CCN(c2ncnc3c2[nH]c2ccc(OC)cc23)CC1 | 37* | 12 | -5 | 1 | 4 | -36
CCn1c(=O)cc(OCC(=O)Nc2cccnc2)c2ccccc21 | 13 | 2 | -1 | -1 | -1 | -9
O=C(NC1CCCC1)C(c1ccco1)N(Cc1ccccc1)C(=O)c1csnn1 (configuration not stated) | -7 | -2 | 6 | 0 | -4 | -4
CCOC(=O)c1ccccc1NC1c2ccccc2C(=O)N1c1ccc(C)cn1 (configuration not stated) | 48* | 10 | -5 | -1 | · | ·
Cc1ccnc(SCc2cc(=O)c(OC(=O)c3ccc(Cl)c([N+](=O)[O-])c3)co2)n1 | · | 3 | · | 0 | · | ·
COc1ccc(-c2[nH]c(-c3ccc(SC)cc3)nc2SCC(=O)Nc2nccs2)cc1 | · | 4 | · | 0 | · | ·
